Assay outcomes: PubChem BioAssay, National Center for Advancing Translational Sciences (NCATS)
Cruzain noTriton: blocks cruzain activity in detergent-free assay; P25779; purified cruzain, Z-FR-AMC fluorescence, no detergent; Potency, µM, without a hit: max response, negative = inhibition, actives largely listed as inhibitors; hit rate 2.3% among 200,000; AID 1476;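 note: plate controls were enzyme without inhibitor for no effect and buffer without enzyme for full effect; nearly all actives have a fitted effect of over 40% in size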
Target sequence (P25779 123-467 limits assumed): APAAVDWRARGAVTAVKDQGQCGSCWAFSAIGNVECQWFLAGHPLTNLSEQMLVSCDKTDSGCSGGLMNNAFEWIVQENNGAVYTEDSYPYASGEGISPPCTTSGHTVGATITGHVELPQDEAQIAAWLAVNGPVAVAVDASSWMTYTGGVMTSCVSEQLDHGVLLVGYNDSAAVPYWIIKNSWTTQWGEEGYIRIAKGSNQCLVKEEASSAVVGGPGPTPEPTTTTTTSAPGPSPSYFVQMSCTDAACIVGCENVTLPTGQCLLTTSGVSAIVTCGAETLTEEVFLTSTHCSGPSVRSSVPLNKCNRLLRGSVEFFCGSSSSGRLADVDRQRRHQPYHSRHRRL
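Detergent-free condition (0.00005% Triton X-100) in acetate buffer pH 5.5 with DTT. 1.5 nM enzyme and compound were pre-mixed 15 min, then 2 uM Z-FR-AMC substrate added; reaction progress from fluorescence change between first and third reads (60 s).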
Cruzain inh Det: blocks cruzain activity in presence of Triton detergent | P25779 | purified cruzain, Z-FR-AMC fluorescence, 0.01% Triton | Potency, µM, for inactives: max response, negative = inhibition, hits mostly inhibitors | hit rate 0.43% among 200,000;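 note: plate controls were neutral wells for no effect and buffer without enzyme for full effect; nearly all actives have a fitted effect of over 40% in size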
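Sodium acetate buffer (100 mM, pH 5.5) containing 5 mM DTT and 0.01% Triton X-100 hosted 1.5 nM cruzain and test compound for 15 min at room temperature. Cleavage of 2 uM Z-FR-AMC was then tracked by fluorescence.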
* = called active by the depositor; ? = inconclusive. Compounds with a hit are over-represented: about 2.5% of the library has one in this group of screens. Calls come from the whole dose curve; as a rule, active = well fitted curve in the direction sought with a large enough effect; inconclusive = small, poorly fitted or top-dose-only effect, or another doubt; inactive = no such curve, though single readings can be large; an effect the other way counts as inactive or inconclusive. Potency is the fitted concentration of half-maximal effect.

SMILES	Cruzain noTriton	Cruzain inh Det
Cc1ccc(C)c(Cn2c(C3CC(=O)N(c4ccccc4C)C3)nc3ccccc32)c1 (stereo unspecified)	29.6%	-4.4%
O=C(CSc1ncc2c(n1)-c1ccccc1N(Cc1ccc(Cl)cc1)S2(=O)=O)c1ccc(Cl)cc1	20µM*	3.8%
Cc1c(C)n(Cc2ccc(F)cc2)c2ccc(C(=O)N3CCN(c4ccc(Cl)cc4)CC3)cc12	7.94µM*	1.7%
COc1ccc(C(=O)Nc2oc(-c3ccccc3)c(-c3ccccc3)c2C#N)cc1OC	-4.2%	-1.4%
COCCCNC(=O)CN1C(=O)c2c(c3ccccc3n2C)C1c1ccc(OC)cc1 (stereo unspecified)	?	-1.7%
Cc1ccc(/C(N)=N/OC(=O)c2cc(-c3ccccc3)nc3ccccc23)cc1	-16.6%	-3.3%
COc1ccc(S(=O)(=O)N2CCN(c3c(C)cccc3C)CC2)cc1OC	4.3%	-9.7%
O=C(Cn1cc(C(=O)c2ccncc2)c(=O)c2cc(F)ccc21)Nc1ccc(Cl)cc1	-21.7%	-10.2%
COc1cccc(Nc2ncc3nc(-c4cccs4)c(=O)n(Cc4cccs4)c3n2)c1	5.01µM*	2.1%
CCn1c(C(=O)NCc2ccc(F)cc2)cc2oc3ccccc3c21	-5.3%	-9.5%
Cc1nn(-c2nnc(NCc3ccccc3)nn2)c(C)c1Br	?	12.6µM*
O=C(CSc1ncc2c(n1)-c1ccccc1N(Cc1ccc(F)cc1)S2(=O)=O)c1ccc(Cl)cc1	25.1µM*	0.8%
CCCc1cc(C(=O)Nc2sc(C)c(C)c2C(=O)OCC)no1	20µM*	-2.7%
COc1ccc(-c2oc(NC(=O)c3ccc(C)cc3)c(C#N)c2-c2ccc(OC)cc2)cc1	12.6µM*	3.3%
CNC(=O)c1ccccc1NC(=O)c1c(O)c2c([nH]c1=O)CCCC2	?	-0.9%
CC1=NC(Nc2nc(C)c3ccccc3n2)=NC(C)(C)C1	15.8µM*	20µM*
COc1ccc(-c2oc(NC(C)=O)c(C#N)c2-c2ccc(OC)cc2)cc1	15.5%	-8.7%
COc1ccc(C2c3c(n(C)c4ccccc34)C(=O)N2CC(=O)Nc2cccc(Cl)c2)cc1 (stereo unspecified)	?	-2.8%
COc1cc(Cl)c(S(=O)(=O)N2CCN(c3c(C)cccc3C)CC2)cc1Cl	20µM*	-3.1%
COc1ccc(C(=O)NCc2ccc3c(c2)CCN3C(=O)c2ccc(Cl)cc2)c(OC)c1	2.2%	0.5%
O=S(=O)(c1ccc(Cl)cc1)c1nc(-c2ccccc2Br)oc1NCc1ccccc1	?	-7.4%
CC(=O)c1cccc(NC(=O)CN2C(=O)CC(c3ccc(C)cc3C)=Nc3ccccc32)c1	14.1%	-4.5%
COc1ccccc1N1CCN(C(=O)CCn2cnc3onc(-c4ccc(F)cc4)c3c2=O)CC1	-1.1%	-0.6%
Cc1ccc(C)c(NC(=O)CCc2c(C)nn(-c3ccc(N4CCCC4)nn3)c2C)c1	26.4%	-1.1%
COc1ccccc1N1CCN(S(=O)(=O)c2c(C)sc3ncn(CC(=O)Nc4ccc(C(C)C)cc4)c(=O)c23)CC1	?	-0.7%
SMILES	Cruzain noTriton	Cruzain inh Det
CCOc1ccc2oc(=O)cc(CN3CCN(c4ccc(OC)cc4)CC3)c2c1	11.4%	1.0%
CN1C(=O)/C(=C/c2ccc3c(c2)OCO3)N=C1c1ccccc1	-6.9%	-11.1%
COc1ccc(C(=O)N/N=C/c2ccc(OC(=O)c3ccccc3)cc2)cc1	?	0.2%
O=C(Nc1ccccc1C(F)(F)F)N1CCOc2ccc(Cl)cc21	?	-8.1%
Cc1ccccc1NC(=O)CSc1nc(-c2ccco2)nc2cc(=O)[nH]n12	14.8%	-5.0%
COc1ccc(/C(N)=N/OC(=O)c2cc(-c3ccccc3)nc3ccccc23)cc1	20µM*	-1.8%
O=C(Cn1ncc2ccc(Cl)cc21)NCc1ccc(F)cc1	17.1%	0.3%
Cc1ccc(NC(=O)CN2C(=O)C3(SCC(=O)N3c3ccc(F)c(F)c3)c3ccccc32)c(C)c1 (stereo unspecified)	?	-5.9%
Cc1cccc(CCNc2ncnc3onc(-c4ccc(Cl)cc4)c23)c1	-11.4%	-6.2%
CCOC(=O)c1c(NC(=O)c2cc(C(C)C)on2)sc(C)c1C	-11.4%	-2.3%
O=C(COC(=O)Cc1ccsc1)NC1CCCCCC1	6.7%	5.1%
CC(C)Cn1nnnc1S(=O)(=O)Cc1cccc(C#N)c1	-0.9%	2.8%
COC(=O)c1ccccc1NC(=O)Cc1noc2ccc(C)cc12	2.4%	-4.2%
COc1ccc(N2CC(NC(=O)c3cc4ccccc4o3)CC2=O)cc1OC (stereo unspecified)	-6.2%	-0.8%
Nc1nc2sc3c(c2c(=O)s1)CCCC3	-1.0%	-11.3%
O=C(N/N=C/c1cccc(F)c1)c1c(O)c2c([nH]c1=O)CCCC2	20µM*	-3.1%
CC1(C)c2ssc(=S)c2-c2ccccc2N1C(=O)c1ccco1	?	-4.2%
O=C(CSc1nnc(-c2ccccc2)c(-c2ccccc2)n1)NCc1ccco1	?	-11.7%
C/C(=N\Nc1ccc(S(=O)(=O)Nc2ccc(Cl)cc2)cc1[N+](=O)[O-])c1ccc(N2CCOCC2)cc1	10µM*	-6.4%
CCc1ccc(S(=O)(=O)/N=C2/C=C(Sc3ncn[nH]3)C(=O)c3ccccc32)cc1	25.1µM*	-13.7%
COc1ccc(Br)c2c1-c1nc(NC(=O)c3cccc(C)c3)sc1C2	6.31µM*	-2.4%
O=C(c1ccc(Cn2c(=O)[nH]c3ccccc3c2=O)cc1)N1CCN(c2ccc(F)cc2)CC1	19.8%	-6.0%
Cc1cccc(S(=O)(=O)Nc2nc3ccccc3nc2Nc2ccc3c(c2)OCO3)c1	15.8µM*	-5.8%
Cc1ccccc1Cn1c(SCc2ccc(C(=O)NC(C)c3ccccc3)cc2)nc2ccncc21 (stereo unspecified)	-26.5%	-4.3%
Nc1ccc(N(c2ccccc2)c2ccc(N)cc2)cc1	31.6µM*	-0.8%
SMILES	Cruzain noTriton	Cruzain inh Det
Cc1cc(C(=O)Cn2nc(C(=O)O)c3ccccc3c2=O)c(C)n1-c1ccccc1	25.1µM*	-8.7%
Cc1cccc(C(=O)Nc2nnc(S(=O)(=O)N3c4ccccc4CC3C)s2)c1 (stereo unspecified)	7.7%	-5.5%
Nc1c(C(=O)NCCCc2ccccc2)c2nc3ccccc3nc2n1Cc1cccs1	6.31µM*	5.8%
COc1cc2c(cc1OC)C(COc1ccc3c(C)cc(=O)oc3c1)N(C(=O)Cc1ccc(F)cc1)CC2 (stereo unspecified)	-3.6%	0.2%
O=S(=O)(Nc1nc2ccccc2nc1Nc1ccc2c(c1)OCO2)c1ccccc1	?	-3.4%
Cc1c(C)n(Cc2ccccc2)c2ccc(C(=O)N3CCN(c4ccc(F)cc4)CC3)cc12	31.6µM*	-1.1%
COc1ccc2nc(C)cc(Nc3ccc(Cl)c(Cl)c3)c2c1	-1.7%	-7.1%
CC(C)(CNC(=O)C1CCCC1)CNC(=O)C1CCCC1	-6.3%	-0.8%
CCOc1ccc(CN2C(=O)c3ccccc3Sc3ccc(C(=O)NC)cc32)cc1	?	-6.5%
C=CCC(CC=C)(CNC(=O)C(=O)Nc1cccc(C(F)(F)F)c1)c1ccccc1	6.4%	6.3%
Nc1cccc(-c2nc3ccc(N)cc3s2)c1	-1.3%	-21.7%
N=C1SC(c2ccccc2)C(=O)N1c1ncc(Cc2ccccc2)s1 (stereo unspecified)	7.94µM*	1.6%
COc1cccc(Nc2ncc3nc(-c4cccs4)c(=O)n(-c4ccccc4)c3n2)c1	6.31µM*	0.8%
CCN(CC)S(=O)(=O)c1ccc2c(c1)N(CC(=O)Nc1ccc(OC)cc1)C(=O)CS2	4.8%	-5.0%
